Structures can show the parent of a compound that is named as a salt.
The compounds below were run on MDA-MB-231 (assay: relative cell viability, compound + erastin, vs DMSO (fraction of DMSO control); higher = less growth inhibition). Details: 72 h.
Compound O=C(CN1CCN(C(=O)c2ccco2)CC1)Nc1cc(C(F)(F)F)ccc1Cl + CCOc1ccccc1-n1c(C(C)N2CCN(C(=O)COc3ccc(Cl)cc3)CC2)nc2ccccc2c1=O [erastin] has a relative cell viability of 0.463. Work on CCCCCCCCCCOc1ccc(C(=O)Nc2cc(C(=O)NCCCC)ccc2SC)cc1 + CCOc1ccccc1-n1c(C(C)N2CCN(C(=O)COc3ccc(Cl)cc3)CC2)nc2ccccc2c1=O [erastin] yielded a relative cell viability of 0.845. Compound CCCc1c(OCCCOc2ccc(OCC(=O)O)cc2)ccc(C(C)=O)c1O + CCOc1ccccc1-n1c(C(C)N2CCN(C(=O)COc3ccc(Cl)cc3)CC2)nc2ccccc2c1=O [erastin] has a relative cell viability of 0.833. For CCc1c(-c2ccccc2)c(-c2ccccc2)nn1-c1ccccc1-c1cccc(OCC(=O)O)c1 + CCOc1ccccc1-n1c(C(C)N2CCN(C(=O)COc3ccc(Cl)cc3)CC2)nc2ccccc2c1=O [erastin], the relative cell viability was 0.861. Work on COC(=O)N(CC(=O)O)Cc1cccc(OCc2nc(-c3ccc(Cl)cc3)oc2C)c1 + CCOc1ccccc1-n1c(C(C)N2CCN(C(=O)COc3ccc(Cl)cc3)CC2)nc2ccccc2c1=O [erastin] yielded a relative cell viability of 0.627. In the case of O=C(O)/C=C/c1ccc(O)c(O)c1 [Caffeic Acid] + CCOc1ccccc1-n1c(C(C)N2CCN(C(=O)COc3ccc(Cl)cc3)CC2)nc2ccccc2c1=O [erastin], the relative cell viability was 0.979. Compound CCCCCCS(=O)(=O)NC(=O)c1ccc(CSCc2ccc(-c3ccccc3)cc2)cc1 + CCOc1ccccc1-n1c(C(C)N2CCN(C(=O)COc3ccc(Cl)cc3)CC2)nc2ccccc2c1=O [erastin] has a relative cell viability of 0.733. In the case of Cn1nc(C(=O)N(Cc2ccccc2)Cc2ccc(C(=O)O)cc2)c2c1-c1cc(Cl)ccc1OC2 [Nidufexor] + CCOc1ccccc1-n1c(C(C)N2CCN(C(=O)COc3ccc(Cl)cc3)CC2)nc2ccccc2c1=O [erastin], the relative cell viability was 0.771. Compound Nc1ccc(O)c(C(=O)O)c1 [Mesalamine] + CCOc1ccccc1-n1c(C(C)N2CCN(C(=O)COc3ccc(Cl)cc3)CC2)nc2ccccc2c1=O [erastin] has a relative cell viability of 0.585. Compound CCOc1cc(CC(=O)N[C@@H](CC(C)C)c2ccccc2N2CCCCC2)ccc1C(=O)O [Repaglinide] + CCOc1ccccc1-n1c(C(C)N2CCN(C(=O)COc3ccc(Cl)cc3)CC2)nc2ccccc2c1=O [erastin] has a relative cell viability of 0.566. With CN(CCOc1ccc(CC2SC(=O)NC2=O)cc1)c1ccccn1 (configuration not stated) [Rosiglitazone maleate] + CCOc1ccccc1-n1c(C(C)N2CCN(C(=O)COc3ccc(Cl)cc3)CC2)nc2ccccc2c1=O [erastin] the relative cell viability was 0.965. Work on CC[C@H](C)C(=O)O[C@H]1C[C@H](O)C=C2C=C[C@H](C)[C@H](CC[C@@H](O)C[C@@H](O)CC(=O)O)[C@H]21 [Pravastatin sodium] + CCOc1ccccc1-n1c(C(C)N2CCN(C(=O)COc3ccc(Cl)cc3)CC2)nc2ccccc2c1=O [erastin] yielded a relative cell viability of 1.05. With CC(C)OC(=O)C(C)(C)Oc1ccc(C(=O)c2ccc(Cl)cc2)cc1 [Fenofibrate] + CCOc1ccccc1-n1c(C(C)N2CCN(C(=O)COc3ccc(Cl)cc3)CC2)nc2ccccc2c1=O [erastin] the relative cell viability was 0.646. In the case of CC1(C)C[C@H]2C3=CC[C@@H]4[C@@]5(C)CC[C@H](O)[C@@](C)(CO)[C@@H]5CC[C@@]4(C)[C@]3(C)C[C@H](O)[C@@]2(CO)[C@@H](O)[C@@H]1O [Gymnemagenin] + CCOc1ccccc1-n1c(C(C)N2CCN(C(=O)COc3ccc(Cl)cc3)CC2)nc2ccccc2c1=O [erastin], the relative cell viability was 0.785. Compound CC(C)(O)[C@@H]1Cc2cc3ccc(=O)oc3cc2O1 [marmesin] + CCOc1ccccc1-n1c(C(C)N2CCN(C(=O)COc3ccc(Cl)cc3)CC2)nc2ccccc2c1=O [erastin] has a relative cell viability of 0.646. O=C1c2cc(CO)cc(O)c2C(=O)c2c(O[C@@H]3O[C@H](CO)[C@@H](O)[C@H](O)[C@H]3O)cccc21 [Aloe-emodin-8-O-beta-D-glucopyranoside] + CCOc1ccccc1-n1c(C(C)N2CCN(C(=O)COc3ccc(Cl)cc3)CC2)nc2ccccc2c1=O [erastin] gave a relative cell viability of 0.704. C/C=C(\CC[C@@H](C)[C@H]1CC[C@H]2[C@@H]3CC=C4C[C@@H](O)CC[C@]4(C)[C@H]3CC[C@]12C)C(C)C [Fucosterol] + CCOc1ccccc1-n1c(C(C)N2CCN(C(=O)COc3ccc(Cl)cc3)CC2)nc2ccccc2c1=O [erastin] was tested, and the relative cell viability was 0.881. Work on CC(C)(Oc1ccc(CCNC(=O)c2ccc(Cl)cc2)cc1)C(=O)O [Bezafibrate] + CCOc1ccccc1-n1c(C(C)N2CCN(C(=O)COc3ccc(Cl)cc3)CC2)nc2ccccc2c1=O [erastin] yielded a relative cell viability of 0.937. Cc1ccc(Oc2nc3cc(-c4ccc(-c5ccccc5)cc4)c(Cl)cc3[nH]2)cc1C(=O)O + CCOc1ccccc1-n1c(C(C)N2CCN(C(=O)COc3ccc(Cl)cc3)CC2)nc2ccccc2c1=O [erastin] was tested, and the relative cell viability was 0.629. Compound O=C(/C=C/c1ccc(/C=C/C(=O)Nc2ccc(C3=NCCN3)cc2)cc1)Nc1ccc(C2=NCCN2)cc1 + CCOc1ccccc1-n1c(C(C)N2CCN(C(=O)COc3ccc(Cl)cc3)CC2)nc2ccccc2c1=O [erastin] has a relative cell viability of 0.346. CC(C)(C)c1ccc(-c2nc3ccccc3[nH]2)cc1 + CCOc1ccccc1-n1c(C(C)N2CCN(C(=O)COc3ccc(Cl)cc3)CC2)nc2ccccc2c1=O [erastin] was tested, and the relative cell viability was 0.295. COc1ccc(-c2coc3cc(OC)ccc3c2=O)cc1 [4',7-Dimethoxyisoflavone] + CCOc1ccccc1-n1c(C(C)N2CCN(C(=O)COc3ccc(Cl)cc3)CC2)nc2ccccc2c1=O [erastin] gave a relative cell viability of 0.427. Compound CC(C)c1onc(-c2c(Cl)cccc2Cl)c1COc1ccc(/C=C/c2cccc(C(=O)O)c2)c(Cl)c1 + CCOc1ccccc1-n1c(C(C)N2CCN(C(=O)COc3ccc(Cl)cc3)CC2)nc2ccccc2c1=O [erastin] has a relative cell viability of 0.762. In the case of c1ccc([C@H]2CN3CCSC3=N2)cc1 [Levamisole hydrochloride] + CCOc1ccccc1-n1c(C(C)N2CCN(C(=O)COc3ccc(Cl)cc3)CC2)nc2ccccc2c1=O [erastin], the relative cell viability was 0.779. For C[C@@H]1OCC2(CCN(c3cnc(Sc4ccnc(N)c4Cl)c(N)n3)CC2)[C@@H]1N + CCOc1ccccc1-n1c(C(C)N2CCN(C(=O)COc3ccc(Cl)cc3)CC2)nc2ccccc2c1=O [erastin], the relative cell viability was 0.732. O=C(O)c1c[nH]c2cc(Cl)c(-c3ccc(C4(O)CCC4)cc3)cc12 + CCOc1ccccc1-n1c(C(C)N2CCN(C(=O)COc3ccc(Cl)cc3)CC2)nc2ccccc2c1=O [erastin] was tested, and the relative cell viability was 0.677. For Cc1ccc(C)c(OCCCC(C)(C)C(=O)O)c1 [Gemfibrozil] + CCOc1ccccc1-n1c(C(C)N2CCN(C(=O)COc3ccc(Cl)cc3)CC2)nc2ccccc2c1=O [erastin], the relative cell viability was 0.941. For CCN(CC)c1ccc(C=NNC(=O)c2ccncc2)c(O)c1 + CCOc1ccccc1-n1c(C(C)N2CCN(C(=O)COc3ccc(Cl)cc3)CC2)nc2ccccc2c1=O [erastin], the relative cell viability was 0.677. Compound O=C(Nc1ccc(C(O)(C(F)(F)F)C(F)(F)F)cc1)c1ccccc1Cl + CCOc1ccccc1-n1c(C(C)N2CCN(C(=O)COc3ccc(Cl)cc3)CC2)nc2ccccc2c1=O [erastin] has a relative cell viability of 0.844. In the case of CC[C@H]1[C@@H](O)[C@@H]2[C@H](CC[C@]3(C)[C@@H]([C@H](C)CCC(=O)O)CC[C@@H]23)[C@@]2(C)CC[C@@H](O)C[C@@H]12 [Obeticholic Acid] + CCOc1ccccc1-n1c(C(C)N2CCN(C(=O)COc3ccc(Cl)cc3)CC2)nc2ccccc2c1=O [erastin], the relative cell viability was 0.771. Work on O=C1C(SCCO)=C(SCCO)C(=O)c2ccccc21 + CCOc1ccccc1-n1c(C(C)N2CCN(C(=O)COc3ccc(Cl)cc3)CC2)nc2ccccc2c1=O [erastin] yielded a relative cell viability of 0.851. Work on CC(c1cc2ccccc2s1)N(O)C(N)=O (configuration not stated) [Zileuton] + CCOc1ccccc1-n1c(C(C)N2CCN(C(=O)COc3ccc(Cl)cc3)CC2)nc2ccccc2c1=O [erastin] yielded a relative cell viability of 0.595. Compound O=C1c2cccc(O)c2C(=O)c2c(O)cccc21 [Antrapurol] + CCOc1ccccc1-n1c(C(C)N2CCN(C(=O)COc3ccc(Cl)cc3)CC2)nc2ccccc2c1=O [erastin] has a relative cell viability of 0.903. CCN(CC)CCN(Cc1ccc(-c2ccc(C(F)(F)F)cc2)cc1)C(=O)Cn1c(SCc2ccc(F)cc2)nc(=O)c2c1CCC2 [Darapladib] + CCOc1ccccc1-n1c(C(C)N2CCN(C(=O)COc3ccc(Cl)cc3)CC2)nc2ccccc2c1=O [erastin] gave a relative cell viability of 0.296. Work on O=C(Nc1ccc(C(O)(C(F)(F)F)C(F)(F)F)cc1)c1ccc(C(F)(F)F)cc1 + CCOc1ccccc1-n1c(C(C)N2CCN(C(=O)COc3ccc(Cl)cc3)CC2)nc2ccccc2c1=O [erastin] yielded a relative cell viability of 0.693. CN(C(=O)n1cnc(-c2ccc[n+]([O-])c2)c1)C1CCCCC1 + CCOc1ccccc1-n1c(C(C)N2CCN(C(=O)COc3ccc(Cl)cc3)CC2)nc2ccccc2c1=O [erastin] was tested, and the relative cell viability was 0.613. For O=C(O)CN(CC(=O)O)c1ccccc1OCCOc1ccccc1N(CC(=O)O)CC(=O)O + CCOc1ccccc1-n1c(C(C)N2CCN(C(=O)COc3ccc(Cl)cc3)CC2)nc2ccccc2c1=O [erastin], the relative cell viability was 0.765.

From the supplement of paper PMC9492666
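Further: viability read by CCK-8 kit in 96-well plates, part of a combination screen pairing lipid-metabolism-targeting compounds with erastin.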
